# In PubChem BioAssay (Tox21):
# “And” between values parts separate entries of the source, which are not always exact repeats. Identical values can stand only once. Results filed as inconclusive are left out. A call without a number means that no potency is given here. More than one record can exist for a structure, and the calls need not agree. The source made the active and inactive calls. Unless noted, the call rests on the fitted dose curve; in most records, active means well fitted curve in the direction sought with a large enough effect in the repeat runs; inconclusive means weak or mixed curves; inactive means no such curve, though single readings can be large; an effect the other way counts as inactive or inconclusive.
# What was measured:
# [1] = qHTS RealTime-Glo MT Cell Viability Assay in HEK293 cells - 0 hour (AID 1224880); further: top concentration of the series differs between compounds; nearly all actives have a fitted effect of over 45% in size
# In short: (§1)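 Viable HEK293 cells reduce a cell-permeant prosubstrate; the product diffuses out and is consumed by NanoLuc in the medium to give light. Compounds went in after a 5 h incubation and plates were read over the treatment course.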
# [2] = A CellTox Green Cytotoxicity Assay to monitor cytotoxicity in HEK293 cells - 32 hour (AID 1224881); further: nearly all actives have a fitted effect of over 40% in size
# In short: (§2)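 Fluorescence intensity, read at 0, 8, 16, 24, 32 and 40 h of compound treatment, reflected dye binding to DNA of dead HEK293 cells; compounds (23 nL, DMSO) were added 5 h after plating cells with reagent.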
# [3] = A CellTox Green Cytotoxicity Assay to monitor cytotoxicity in HepG2 cells - 0 hour (AID 1224882); further: nearly all actives have a fitted effect of over 35% in size
# In short: (§3)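 Using 1536-well format, dye-containing HepG2 suspension was seeded, allowed 5 h at 37 C/5% CO2, dosed by pintool with compounds, positive and negative controls, and imaged for fluorescence across 40 h.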
# [4] = A CellTox Green Cytotoxicity Assay to monitor cytotoxicity in HepG2 cells - 32 hour (AID 1224883); further: nearly all actives have a fitted effect of over 50% in size
# In short: as §3
# [5] = qHTS RealTime-Glo MT Cell Viability Assay in HepG2 cells - 16 hour (AID 1224885); further: nearly all actives have a fitted effect of over 50% in size
# In short: (§4)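 HepG2 suspension premixed with RealTime-Glo reagents is plated at 600 cells per well and left 5 h at 37 C/5% CO2. Compounds in DMSO then go in, and bioluminescence reflecting viable cell number is recorded over 40 h.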
# [6] = qHTS RealTime-Glo MT Cell Viability Assay in HEK293 cells - 24 hour (AID 1224886); further: nearly all actives have a fitted effect of over 50% in size; further: potency means the concentration at half of the fitted maximal effect
# In short: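 Reads taken at 0, 8, 16, 24, 32 and 40 h from the same wells. HEK293 cells (600/well) carried RealTime-Glo reagents from seeding, with compound added after a 5 h settle at 37 C.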
# [7] = qHTS RealTime-Glo MT Cell Viability Assay in HEK293 cells - 8 hour (AID 1224887); further: nearly all actives have a fitted effect of over 50% in size; further: potency means the concentration at half of the fitted maximal effect
# In short: as §1
# [8] = A CellTox Green Cytotoxicity Assay to monitor cytotoxicity in HEK293 cells - 16 hour (AID 1224888); further: nearly all actives have a fitted effect of over 35% in size
# In short: as §2
# [9] = qHTS RealTime-Glo MT Cell Viability Assay in HepG2 cells - 0 hour (AID 1224889); further: nearly all actives have a fitted effect of over 50% in size
# In short: as §4
# [10] = qHTS assay to identify small molecule antagonists of the estrogen receptor alpha (ER-alpha) signaling pathway using the BG1 cell line in the presence of 0.1 nM 17-beta-estradiol - cell viability counter screen (AID 1259241); further: nearly all actives have a fitted effect of over 40% in size
# In short: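 Following 5 days in phenol red-free medium with charcoal-stripped serum, VM7Luc4E2 cells received test compounds alongside 0.1 nM 17beta-estradiol (final) at 37C for 22 hr. Live cells were then quantified via protease-substrate fluorescence.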
# [11] = qHTS assay to identify small molecule antagonists of the androgen receptor (AR) signaling pathway using the MDA cell line in the presence of 0.5 nM R1881 - cell viability counter screen (AID 1259242); further: nearly all actives have a fitted effect of over 45% in size
# In short: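 Viability of MDA-kb2 cells was multiplexed with the luciferase AR readout; after 16 hr with compounds and R1881 at 0.5 nM final, CellTiter-Fluor fluorescence was recorded.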
# [12] = qHTS assay to identify small molecule phospholipidosis (PLD) inducers (AID 1259344; active means well fitted curve in the direction sought with a large enough effect; an effect the other way counts as inactive or inconclusive)
# In short: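 HepG2 cells on collagen I, attached 4 h at 37 C, were co-treated with compound and LipidTOX Red dye for 24 h at 37 C, then fixed with paraformaldehyde plus Hoechst 33342 and imaged by high-content microscopy for phospholipid accumulation.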
# [13] = qHTS assay to identify small molecule HDAC inhibitors (AID 1259364); further: potency means the concentration at half of the fitted maximal effect;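 further: wild-type HCT-116 cells with endogenous class I/II HDAC activity; nearly all actives have a fitted effect of over 45% in size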
# In short: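 Read-out: luminescence of HDAC-Glo I/II reagent, 30 min RT, reflecting class I/II deacetylase activity in whole HCT-116 cells pre-exposed 2 h to DMSO-dissolved compounds.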
# [14] = qHTS assay to identify small molecule HDAC inhibitors - cell viability counter screen (AID 1259365)
# In short: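 HCT-116 wild-type, overnight attachment; 2hr drug exposure, 37C; CellTiter-Glo luminescent ATP readout after 30min RT.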
# [15] = qHTS assay to identify small molecule agonists of the sonic hedgehog signaling (Shh) pathway - cell viability counter screen (AID 1259366); further: nearly all actives have a fitted effect of over 50% in size
# In short: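 Compounds in DMSO were pin-transferred onto 3T3 Gli1-Luc cells that had settled 4hr; plates then stood 24hr at 37C and 5% CO2. One hour before the end, CellTiter-Fluor was added and fluorescence recorded.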
# [16] = qHTS assay to identify small molecule antagonists of the sonic hedgehog signaling (Shh) pathway - cell viability counter screen (AID 1259367); further: nearly all actives have a fitted effect of over 55% in size; further: potency means the concentration at half of the fitted maximal effect
# In short: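 NIH/3T3-derived Gli1-Luc reporter cells (2,000 per well) rested 4 hr at 37 C, then received DMSO compounds plus conditioned medium. After 23 hr of treatment, CellTiter-Fluor was added for 1 hr at 37C and fluorescence read.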
# [17] = A CellTox Green Cytotoxicity Assay to monitor cytotoxicity in HEK293 cells - 8 hour (AID 1224884); further: nearly all actives have a fitted effect of over 35% in size
# In short: as §2
# [18] = A CellTox Green Cytotoxicity Assay to monitor cytotoxicity in HepG2 cells - 8 hour (AID 1224890); further: nearly all actives have a fitted effect of over 45% in size
# In short: as §3
# [19] = target: Androgen receptor (Homo sapiens) (UniProt P10275); test: qHTS assay to identify small molecule antagonists of the androgen receptor (AR) signaling pathway using the MDA cell line in the presence of 0.5 nM R1881 (AID 1259243); further: nearly all actives have a fitted effect of over 50% in size
# Androgen receptor (Homo sapiens), sequence (P10275 whole entry, looked up): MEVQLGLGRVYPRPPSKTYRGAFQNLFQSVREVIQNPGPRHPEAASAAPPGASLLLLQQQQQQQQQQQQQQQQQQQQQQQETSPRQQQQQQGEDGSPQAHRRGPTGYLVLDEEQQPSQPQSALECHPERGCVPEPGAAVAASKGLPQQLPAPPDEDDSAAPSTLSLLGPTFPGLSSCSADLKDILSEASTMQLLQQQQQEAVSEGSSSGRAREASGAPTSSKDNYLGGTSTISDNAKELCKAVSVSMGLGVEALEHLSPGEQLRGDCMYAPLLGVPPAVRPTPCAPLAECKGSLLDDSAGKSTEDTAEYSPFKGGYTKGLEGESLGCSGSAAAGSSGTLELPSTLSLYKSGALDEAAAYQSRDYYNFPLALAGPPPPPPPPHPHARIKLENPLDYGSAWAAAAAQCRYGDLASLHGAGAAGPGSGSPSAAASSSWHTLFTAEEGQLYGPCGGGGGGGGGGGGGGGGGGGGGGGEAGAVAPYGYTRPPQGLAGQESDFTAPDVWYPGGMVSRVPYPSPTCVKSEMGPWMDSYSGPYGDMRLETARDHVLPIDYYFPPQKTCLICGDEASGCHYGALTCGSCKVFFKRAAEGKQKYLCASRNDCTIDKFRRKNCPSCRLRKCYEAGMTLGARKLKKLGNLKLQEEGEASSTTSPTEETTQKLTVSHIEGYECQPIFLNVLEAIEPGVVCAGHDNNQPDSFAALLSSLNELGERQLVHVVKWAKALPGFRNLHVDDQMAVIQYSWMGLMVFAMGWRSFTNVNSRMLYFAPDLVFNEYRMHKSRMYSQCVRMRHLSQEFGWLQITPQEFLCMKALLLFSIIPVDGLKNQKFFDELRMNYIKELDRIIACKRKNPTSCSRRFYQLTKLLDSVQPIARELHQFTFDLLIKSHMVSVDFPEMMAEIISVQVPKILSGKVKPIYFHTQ
# In short: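 Reporter cells cultured without CO2 receive test chemicals, then 0.5 nM R1881 final; after 16 hr at 37C, ONE-Glo is added and light output recorded.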
# [20] = target: Estrogen receptor (Homo sapiens) (UniProt P03372); test: qHTS assay to identify small molecule antagonists of the estrogen receptor alpha (ER-alpha) signaling pathway using the BG1 cell line in the presence of 0.1 nM 17-beta-estradiol (AID 1259244); further: nearly all actives have a fitted effect of over 50% in size
# Estrogen receptor (Homo sapiens), sequence (P03372 whole entry, looked up): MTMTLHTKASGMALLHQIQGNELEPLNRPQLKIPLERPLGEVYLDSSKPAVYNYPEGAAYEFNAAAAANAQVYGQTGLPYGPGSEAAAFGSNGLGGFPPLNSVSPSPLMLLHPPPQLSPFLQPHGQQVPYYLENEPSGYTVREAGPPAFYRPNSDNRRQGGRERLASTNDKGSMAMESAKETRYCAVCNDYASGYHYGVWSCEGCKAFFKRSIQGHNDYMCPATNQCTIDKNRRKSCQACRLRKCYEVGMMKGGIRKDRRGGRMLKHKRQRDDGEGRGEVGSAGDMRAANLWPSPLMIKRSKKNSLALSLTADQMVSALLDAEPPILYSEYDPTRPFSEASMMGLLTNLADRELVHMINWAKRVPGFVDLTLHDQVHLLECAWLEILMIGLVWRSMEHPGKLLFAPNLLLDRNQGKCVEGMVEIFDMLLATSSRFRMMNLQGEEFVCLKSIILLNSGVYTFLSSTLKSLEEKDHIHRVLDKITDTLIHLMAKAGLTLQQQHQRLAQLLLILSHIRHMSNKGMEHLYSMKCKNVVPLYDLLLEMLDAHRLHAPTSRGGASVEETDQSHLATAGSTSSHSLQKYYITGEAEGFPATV
# In short: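 Estradiol at 0.1 nM (final) stimulates the endogenous ER-alpha of VM7Luc4E2 cells carrying an ERE-driven luciferase; compounds are co-incubated 22 h at 37C and luciferase output quantified by luminescence.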
SMILES,Potency [1],Potency [2],Potency [3],Potency [4],Potency [5],Potency [6],Potency [7],Potency [8],Potency [9],Potency [10],Potency [11],outcome [12],Potency [13],Potency [14],Potency [15],Potency [16],Potency [17],Potency [18],Potency [19],Potency [20]
Cc1oncc1C(=O)Nc1ccc(C(F)(F)F)cc1,inactive,inactive,inactive,inactive,inactive,inactive,inactive,inactive,inactive,inactive,inactive,inactive,2.43 µM (active) and 1.88 µM (active),inactive,inactive,61.1 µM (active) and inactive,–,–,–,–
CCOC(=O)C(C)Oc1ccc(Oc2nc3ccc(Cl)cc3o2)cc1 (centres undefined),inactive,inactive,inactive,inactive,–,24.5 µM (active),21.9 µM (active),–,inactive,inactive,inactive,–,inactive,inactive,inactive,inactive,inactive,inactive,inactive,–
O=C1OCCN1/N=C/c1ccc([N+](=O)[O-])o1,inactive,inactive,inactive,inactive,inactive,inactive,inactive,inactive,inactive,inactive,inactive,inactive,inactive,inactive,inactive,inactive,–,inactive,–,inactive
O=C(O)c1cccnc1C(=O)O,inactive,inactive,inactive,inactive,inactive,–,inactive,inactive,inactive,inactive,inactive,–,inactive,inactive,inactive,inactive,inactive,inactive,–,inactive
C=CC(C)(O)CCCC(C)CCCC(C)CCCC(C)C (centres undefined),inactive,inactive,inactive,inactive,–,inactive,inactive,inactive,inactive,inactive,inactive,–,inactive,inactive,inactive,inactive,inactive,inactive,–,inactive
CCC(C(=O)OCCOCCN(CC)CC)c1ccccc1 (centres undefined),inactive,inactive,inactive,inactive,–,–,inactive,–,inactive,inactive,inactive,inactive,inactive,inactive,inactive,inactive,inactive,inactive,–,–
CCOC(=O)CC(=O)C(=O)OCC,inactive,inactive,inactive,inactive,inactive,–,inactive,inactive,inactive,inactive,–,–,inactive,inactive,inactive,inactive,inactive,inactive,–,–
